Measured values reported in the supplement of paper PMC3334620.
Over roughly 33,000 sequences, “E-score (-0.5 to 0.5)” has its median near -8e-05; the highest 2% begin near 0.23. For the sample, the highest values were picked, then their nearest neighbours and some sequences at random.

biological target: T1, Nrg2 (UniProt P38082); test: PBM E-score (8-mer binding enrichment) (E-score (-0.5 to 0.5)); higher = stronger / more preferred TF binding; conditions: protein concentration: 100 nM; construct: GST-full length
T1 sequence: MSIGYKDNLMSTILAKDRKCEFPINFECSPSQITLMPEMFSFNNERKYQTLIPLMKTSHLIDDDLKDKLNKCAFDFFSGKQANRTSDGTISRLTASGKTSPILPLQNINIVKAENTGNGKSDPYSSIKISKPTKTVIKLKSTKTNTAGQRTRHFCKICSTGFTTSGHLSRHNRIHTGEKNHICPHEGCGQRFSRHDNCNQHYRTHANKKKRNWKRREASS
Description: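 Universal 'all 10-mer' protein binding microarrays (Agilent AMADID 015681) probed with GST-tagged S. cerevisiae TFs (full-length or DBD) made by in vitro transcription/translation (PURExpress), about 100-200 nM. Bound TF was detected with fluorescent anti-GST. Each ungapped 8-mer (which stands for itself and its reverse complement) is scored by the PBM enrichment score (E-score), a modified Wilcoxon-Mann-Whitney statistic from -0.5 to +0.5, computed with the Universal PBM Analysis Suite. Scale: above 0.35 generally sequence-specific binding.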

Sequence	PBM E-score
ACCATCGC	0.139
GGCCTAAC	0.0899
ATATACTA	0.307
CAATTATA	0.0143
ACGTGGTG	-0.139
CATTAAGA	-0.214
CAAAAAAA	0.245
AGTAAGAG	-0.0249
GATATGGA	0.259
AATTCAGT	-0.0207
TCAACTAA	0.0939
ACACTACA	0.108
GGCGACAA	-0.0104
AGATTCGA	0.0269
AACCCTGT	0.244
ACAGTGGT	0.0526
CCCTGAGA	0.235
GGGCTTCA	-0.103
TCTCTCAA	0.14
TCGAACAA	0.259
CATGGCCG	0.258
TATTACCA	0.0363
AGACGTCA	-0.0442
ATAATATA	0.268
CGATTCGA	0.27

Sequence	PBM E-score
CACTAAAA	0.256
GTGGTCCA	0.0422
GAGTCAGC	-0.151
ATTTTGAC	0.232
CATCTCAC	-0.0644
AAGCTGAG	-0.00374
CAAAGCAC	-0.0605
AAATTGTT	0.0684
AAATCGAG	0.0129
GCAAACCA	0.0737
AACAAGTA	-0.0255
TACACGAA	0.18
GCGATACA	-0.00403
GCTGGAAC	-0.144
CGGACGAC	-0.061
TATATACA	0.207
ACCGACAA	0.0162
CTCTATTA	-0.105
CTGGACCC	0.275
TCGATACA	0.243
ACTACCTG	0.0949
ACTGTATC	-0.0153
CGGTCTAA	-0.118
CCTAATCG	0.16
CGTATTAG	0.0345

Sequence	PBM E-score
GACCCTGA	0.389
ATAACATA	0.123
GCAACAGA	0.0125
CGCGCGAA	0.157
CAGGGCGG	-0.0602
AACATAAC	0.134
TAATCAGA	0.133
CAGATATC	0.133
ACGAAGAC	-0.135
ACGCGAAA	0.242
CGCTACTA	0.234
AAACCGCG	0.266
GCCTGGTA	0.0618
CAAGTTGG	0.225
ATTCCACC	0.0335
CGAGCTTA	-0.0737
ACTCTATG	0.056
ATTAGTGC	0.23
AGCAGACT	-0.138
AGTATATC	0.107
CGGGCTAG	-0.0659
AATAATAT	0.283
ACAACGCG	0.12
ATACAAAC	0.258
CCCTTACG	-0.128

Sequence	PBM E-score
CAGGGACA	0.371
CGCACGAG	-0.0371
ATCGGCTC	-0.0282
ACTGCTCT	0.00123
CGGTCCAC	-0.222
GGGCCCCC	-0.279
AAGGAAAC	-0.128
GGGACAAA	0.11
CCAAAAAA	0.18
ACTATTCG	0.193
CAGGCGCC	0.0447
TAAATAGA	-0.125
GCAGCATA	0.0385
CAGTATGA	0.178
AATAATTA	0.286
ACCAGGGA	0.122
AACTACTC	0.184
CTACAGAA	0.0765
CTCCCTGA	0.0641
AGCATGCA	0.00231
GGAGAGGA	-0.215
CTTTAGTA	-0.00347
AGCCGAAG	-0.104
ATCCCTCA	-0.0503
CGAAGTTC	0.0952

Sequence	PBM E-score
ATGAGCTA	0.069
GCTAAGAA	-0.103
CAACCGCG	0.271
CAAACCAA	0.214
CTGTTCGC	0.0452
GAAGGGAC	0.159
AAGGGCCG	-0.0822
ATTAAACC	0.199
ACTCATTA	0.268
AGCGAACA	0.0707
ATTTCTCA	0.0394
GCTTCGTA	-0.102
CCGCGCGG	0.368
AGTTAGGG	0.0307
ATTTGCTC	0.156
CTCTCTCA	-0.0307
AAAAACTT	-0.148
GTAAATTA	-0.132
AAAATGGA	0.308
GGATAACC	-0.141
CGGCTTGA	-0.0482
CGCGCACC	0.14
GGACGTCA	0.00109
ATCGATTA	0.0753
GCCGCATA	0.231

Sequence	PBM E-score
GAGAGAAC	-0.0345
CTATCTCA	0.0251
ACAAGAGC	0.0831
CCTTAGAA	-0.0241
AAATGCGC	0.272
CACACCAA	0.063
CCGCGCCG	-0.0754
ATCAAAAT	-0.0176
AATGCTGC	0.0363
CGTCGCGA	0.143
GAGGCCTC	-0.327
TTACTAAA	0.123
CATCTCTC	0.148
CACTGAGC	-0.0828
AAATCCAG	0.196
GAAAGAAC	0.0456
CTAGGGTC	0.188
ACCGATAC	-0.00076
AGCCTGCA	0.0137
GGAGACCC	0.076
AATCATAC	0.116
CTCAGGGA	0.319
GTAGTGGA	0.152
AAGCTAAT	0.11
GAGTATCA	0.00367

Sequence	PBM E-score
CTTTCACC	-0.0112
AGCAAACA	0.0834
GGGCCCAC	0.203
CACCCTTA	0.147
CGCCATGA	-0.0296
GGGTTTAA	0.0664
CAATCCAC	-0.0677
ATAAGAAA	0.101
AGGGACGC	0.196
GTTTAATA	0.198
GATATTAA	0.147
AGGGCCCT	0.432
ATAAAAAG	0.257
AAATTCGA	-0.0488
CGGCCCCA	-0.253
GAGGCAAC	-0.192
AACTGTCC	-0.0683
CGAACGGC	-0.0328
TGCAACAA	0.00649
CATGGTCG	-0.0584
TCTGCAAA	-0.0511
ACCGCAAC	0.269
TAGAACAA	-0.00331
AAGGAAAA	0.0535
